Measured values: PubChem BioAssay AID1159580 (chemical genetic matrix, 2015)
Values joined by “and” are separate entries in the source; they are usually repeats but may differ in a detail not shown here. Identical values can stand only once. The whole screen tested about 5,500 compounds, of which about 2,000 (36%) were called active. Not shown: some 18% with an inconclusive outcome. No stated cut-off is given here; in the data, active means normalized growth mostly below about 0.91 (no sharp cut-off); inconclusive means no clear call, values can overlap the other calls; inactive means mostly above about 0.92. Some of the results follow.

Experiment: chemical genetic growth profiling, strain panel (AID 1159580);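 further: tested at 20 µM; growth read once vehicle control cultures reached saturation at 30 °C; 1 = growth at the plate median or of vehicle wells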
Details: S. cerevisiae deletion strains, growth OD

Measured: normalized growth

COc1ccccc1N1CCNCC1
inactive: locus YAL013W, strain DEP1, stronger effect = lower value 1.01 and 0.975 | locus YAL040C, strain CLN3, stronger effect = lower value 0.965 | locus YBR021W, strain FUR4, stronger effect = lower value 1.01 | locus YBR229C, strain ROT2, stronger effect = lower value 1.01 | locus YCL029C, strain bik1, stronger effect = lower value 1.03 | locus YCL061C, strain MRC1 (second series), stronger effect = lower value 0.993 | locus YDL035C, strain GPR1, stronger effect = lower value 1.01 | locus YDL074C, strain BRE1, stronger effect = lower value 1.01 | locus YDL101C, strain DUN1, stronger effect = lower value 1 | locus YDL134C, strain PPH21, stronger effect = lower value 1.01 | locus YDL185W, strain tfp1, stronger effect = lower value 1.03 | locus YDL192W, strain arf1, stronger effect = lower value 1.03 | locus YDR101C, strain arx1, stronger effect = lower value 1.02 | locus YDR150W, strain NUM1, stronger effect = lower value 1 and 0.996 | locus YDR162C, strain NBP2, stronger effect = lower value 1.01 | locus YDR318W, strain mcm21, stronger effect = lower value 1.03 | locus YDR363W, strain ESC2, stronger effect = lower value 0.962 | locus YDR388W, stronger effect = lower value 1.03 | locus YDR502C, strain sam2, stronger effect = lower value 1.02 | locus YEL061C, strain CIN8, stronger effect = lower value 1.01 | locus YER002W, strain NOP16, stronger effect = lower value 0.99 | locus YER110C, stronger effect = lower value 1.03 | locus YER155C, strain BEM2, stronger effect = lower value 1.01 | locus YER167W, strain BCK2, stronger effect = lower value 1.03 | locus YGL078C, strain dbp3, stronger effect = lower value 1.02 | locus YGL086W, strain mad1, stronger effect = lower value 1.02 | locus YGL248W, strain PDE1, stronger effect = lower value 1.01 | locus YGR078C, strain PAC10, stronger effect = lower value 1 | locus YGR135W, strain pre9, stronger effect = lower value 1.02 | locus YGR229C, strain SMI1, stronger effect = lower value 0.999 | locus YGR252W, strain gcn5, stronger effect = lower value 1.05 | locus YHR030C, strain SLT2, stronger effect = lower value 0.999 | locus YHR079C, strain IRE1 (second series), stronger effect = lower value 1.03 | locus YHR094C, strain hxt1, stronger effect = lower value 1.03 | locus YHR129C, strain ARP1, stronger effect = lower value 1 | locus YHR200W, strain rpn10, stronger effect = lower value 1.03 | locus YIL066C, strain RNR3, stronger effect = lower value 1.01 | locus YIL073C, strain SPO22, stronger effect = lower value 1.12 | locus YIL125W, strain kgd1, stronger effect = lower value 1.02 | locus YIR030C, strain dcg1, stronger effect = lower value 1.04 | locus YJL095W, strain BCK1, stronger effect = lower value 1 | locus YJL134W, strain LCB3, stronger effect = lower value 0.999 | locus YJL168C, strain set2, stronger effect = lower value 1.04 | locus YJL187C, strain SWE1 (second series), stronger effect = lower value 1.01 | locus YJR043C, strain POL32, stronger effect = lower value 1.01 | locus YJR075W, strain HOC1, stronger effect = lower value 0.969 and 0.984 | locus YKL009W, strain mrt4, stronger effect = lower value 0.986 | locus YKL068W, stronger effect = lower value 1.01 | locus YKL085W, strain MDH1 (second series), stronger effect = lower value 1.04
